These results are taken from PubChem BioAssay (NCI).

Assay [1] is described as follows: NCI Yeast Anticancer Drug Screen. Data for the rad50 strain (AID 155).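 Further: 0% = growth of vehicle-only cultures of the same strain.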 The following applies: S. cerevisiae rad50 strain growth inhibition; at 50.0 µM; hits give high values. In a few lines:
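A DNA repair-deficient yeast mutant serves as the test organism; compound-induced growth inhibition is calculated against vehicle-treated cells.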

Assay [2] in a line: NCI Yeast Anticancer Drug Screen. Data for the mec2-1 strain (AID 157). As to conditions: S. cerevisiae mec2-1 strain, at 50.0 µM, hits give high values. The procedure, abridged:
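Compounds were applied to mec2-1 yeast cells. Their growth was then compared with that of vehicle-treated cultures to give growth inhibition.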

Assay [3] can be described thus: NCI Yeast Anticancer Drug Screen. Data for the sgs1 mgt1 strain (AID 161).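 Further: 0% = growth of cultures given vehicle only.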 The following applies: S. cerevisiae sgs1 mgt1 strain, at 50.0 µM, hits give high values. The procedure, abridged:
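Compounds are added to genetically altered yeast, and growth is compared with cultures given vehicle alone to give percent inhibition.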

The nature of assay [4]: NCI Yeast Anticancer Drug Screen. Data for the cln2 rad14 strain (AID 165).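 Further: 0% = growth equal to vehicle treated cultures.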 The following applies: S. cerevisiae cln2 rad14 strain, at 50.0 µM, hits give high values. The procedure, abridged: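 Strain: cln2 rad14 yeast, altered in cell cycle control and DNA damage repair. Read-out: growth inhibition vs vehicle.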
Assay [5] can be described thus: NCI Yeast Anticancer Drug Screen. Data for the bub3 strain (AID 167). The following applies: S. cerevisiae bub3 mutant strain, at 50.0 µM, hits give high values. In a few lines: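 Inhibition values come from growth of compound-treated mutant yeast normalised to vehicle-treated controls.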
Assay [6] can be described thus: NCI Yeast Anticancer Drug Screen. Data for the mlh1 rad18 strain (AID 175). As to conditions: S. cerevisiae mlh1 rad18 strain growth inhibition; at 50.0 µM; hits give high values. The procedure, abridged: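 A repair-deficient yeast strain is exposed to test compound, and growth is scored relative to vehicle-treated controls.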

The structures appear in SMILES notation. This is part of a sample that, as a whole, favours compounds with a hit. Of some 79,000 tested, about 15% had one in any assay. Values without a mark were called inactive. The source made the active and inactive calls. No stated cut-off is given here; in the data, active means growth inhibition above about 70%; inactive means the rest.

Turning to `CN(C)CCCNC(=O)N/N=C/c1ccc(O)cc1`, the growth inhibition in assay [1] was -10.2%; in assay [2], -25.1%; in assay [3], 7%; in assay [4] it was 17.8%; in assay [5], 1.65%; in assay [6], -25.2%.

With `COc1cc2c(cc1OC)-c1c(C)c3ccc(OC)c(NCCO)c3c[n+]1CC2`, the growth inhibition is -43.2% in assay [1]; -10% in assay [2]; -29.7% in assay [3]; -17% in assay [4]; -0.4% in assay [5]; -8.3% in assay [6].

Consider `c1ccc(CN2C3C4N(Cc5ccccc5)C2C2N(Cc5ccccc5)C(C(N2Cc2ccccc2)N4Cc2ccccc2)N3Cc2ccccc2)cc1`, for which the growth inhibition was 10.1% in assay [1]; 2.35% in assay [2]; 21.9% in assay [3]; 3.2% in assay [4]; 11.8% in assay [5]; -3.6% in assay [6].

With `NC(Cc1ccc(OC(c2ccccc2)(c2ccccc2)c2ccccc2)cc1)C(=O)O` (centres undefined), the growth inhibition in assay [1] was -23.6%; in assay [2] it was -9.5%; in assay [3], 0.75%; in assay [4], -18.4%; in assay [5] it was -6.1%; in assay [6], -12.2%.

In the case of `CC1=C/C(=N\NC(=O)c2ccc[n+](C)c2)CC(C)(C)C1`, the growth inhibition in assay [1] was 18.7%; in assay [2] it was 2.2%; in assay [3], 6%; in assay [4] it was 18.4%; in assay [5], -5.4%; in assay [6], 12.2%.

Regarding `CC1(CCl)Nc2ccccc2C(=O)N1c1ccccc1` (centres undefined), the growth inhibition is 6.65% in assay [1]; -6.2% in assay [2]; 16.4% in assay [3]; 4.2% in assay [4]; 28.4% in assay [5]; 8.5% in assay [6].

With `O=c1[nH]cc(Cl)cc1[N+](=O)[O-]`, the growth inhibition is 10.8% in assay [1]; 3.95% in assay [2]; -1.4% in assay [3]; 2.3% in assay [4]; -17.8% in assay [5]; 1.7% in assay [6].

In the case of `Cc1ncc2c(n1)CCC1=C2OS(=O)(=O)CC1N(C)C` (centres undefined), the growth inhibition in assay [1] is -24.1%; in assay [2], -0.45%; in assay [3], -3.3%; in assay [4], 1.6%; in assay [5], -10.1%; in assay [6], -22.4%.

Turning to `CCCCCCCC(=O)Oc1c(Cl)c(Cl)c(C#N)c(Cl)c1C#N`, the growth inhibition in assay [1] was 20.9%; in assay [2], -3.55%; in assay [3], 11.5%; in assay [4] it was 13.7%; in assay [5] it was 5.8%; in assay [6], 25.4%.

As for `COC(=O)N/N=C(\C(=O)Nc1cccc([N+](=O)[O-])c1)c1nc2ccc([N+](=O)[O-])cc2[nH]c1=O`, the growth inhibition is 8.65% in assay [1]; -7.75% in assay [2]; 25% in assay [3]; 14.8% in assay [4]; -17.1% in assay [5]; -1.25% in assay [6].

Turning to `CCc1c(Cl)nc(N)nc1Nc1ccc(C)cc1`, the growth inhibition in assay [1] is -20.7%; in assay [2], -4.8%; in assay [3] it was -11.2%; in assay [4], -25%; in assay [5], 12%; in assay [6] it was -6.55%.

For `COc1ccc2nc(NC(=O)C(=O)NNC(=O)c3ccncc3)sc2c1`, the growth inhibition was -24.5% in assay [1]; -24% in assay [2]; -10.1% in assay [3]; 21.1% in assay [4]; -22.9% in assay [5]; -14.7% in assay [6].

In the case of `COC(=O)C[C@@]1(C(=O)OC)[C@@H](C(=O)OC)C(C(=O)OC)=NN1C`, the growth inhibition was -5.35% in assay [1]; -18.4% in assay [2]; 0.85% in assay [3]; -49% in assay [4]; 18.1% in assay [5]; -4.45% in assay [6].

As for `COc1ccc(NC(=O)C(Br)C(Br)c2ccccc2)c(Cl)c1` (centres undefined), the growth inhibition in assay [1] was 96.8% (active); in assay [2], 97.2% (active); in assay [3] it was 97.2% (active); in assay [4], 97.3% (active); in assay [5], 97% (active); in assay [6], 97.2% (active).

Consider `COc1ccc(CC2c3cc(OC)c(OC)cc3C=CN2C)cc1OC` (centres undefined), for which the growth inhibition in assay [1] is 20.8%; in assay [2], 4.55%; in assay [3] it was 24.1%; in assay [4], 14.9%; in assay [5], 35.6%; in assay [6], 2.3%.

In the case of `CN(C)C=Nc1c2c(nc3ccccc13)CCCC2`, the growth inhibition was -35.4% in assay [1]; -16.4% in assay [2]; -8.8% in assay [3]; 7.4% in assay [4]; 18.9% in assay [5]; 18.4% in assay [6].

In the case of `N#CC(NNC(=O)Cc1ccccc1)c1ccccc1O` (centres undefined), the growth inhibition in assay [1] is 0.8%; in assay [2] it was -10%; in assay [3], -2.05%; in assay [4] it was -19.4%; in assay [5], -21.7%; in assay [6], -12.8%.

As to `FC1(F)C2(OCCO2)C(F)(F)C12OCCO2`, the growth inhibition in assay [1] is -1.6%; in assay [2] it was -5.25%; in assay [3] it was -1.8%; in assay [4] it was -1.1%; in assay [5], -8.5%; in assay [6], -4.8%.

For the compound `Nc1ccccc1CO`, the growth inhibition in assay [1] was 3%; in assay [2] it was 2.4%; in assay [3] it was 2.25%; in assay [4], -0.05%; in assay [5], -4.65%; in assay [6], 7.1%.
